# Assay results: PubChem BioAssay (NCI)
# “And” between values parts separate entries of the source, which are not always exact repeats. Equal values may be shown once. The panel holds about 83,000 compounds, 20% with a hit somewhere; the sample as a whole holds those more often.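 Interpretation: 100, growth as untreated; towards 0, rising growth inhibition; 0, no net growth; 0 to -100, cell death. Compounds scoring below 10 were considered active.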 The source made the active and inactive calls.
# Test system: HL-60(TB) leukemia
# Assay: NCI-60 one-dose screen, 48 h (100 = growth as untreated, 0 = no growth, -100 = all killed)
# Details: 10 µM unless noted
row,Compound,growth
1,Cc1ccc(NCCN2CCCCC2)c2c(=O)c3ccccc3sc12,1.52% (active)
2,CCOC(=O)c1c(C)oc2ncnc(N3CCN(C(=S)Nc4ccccc4)CC3)c12,94.7% (inactive)
3,NC(N)=Nc1ccc(S(=O)(=O)O)cc1,108% (inactive)
4,CC(C)C1=C(O)C2=C(C(=O)C1=O)[C@@]1(C)CCCC(C)(C)[C@@H]1CC2,56.4% (inactive)
5,COc1ccc(NC(=O)c2sc3nc(C)c(C(=O)/C=C/c4cccc(OC)c4)cc3c2N)cc1,33.6% (inactive)
6,CCOC(=O)Nc1nc2ccccc2[nH]1,101% (inactive) and -38.2% (active)
7,COc1ccc(-c2nc(N)ncc2Oc2ccccc2OC)c(O)c1,-21.8% (active)
8,O=C(c1ccccc1)C(CN1CCOCC1)c1ccccc1 (stereo not given),12.2% (inactive)
9,CCC(C)(O)c1ccc(C)cc1 (stereo not given),97.3% (inactive)
10,C[C@@H](CO)[C@@H]1CCC=C2CC[C@]3(C)[C@H](CC[C@@H]4[C@@]5(C)CCCNC(C)(C)[C@@H]5CC[C@]43C)[C@H]21,-6.22% (active)
11,O=C(Nc1cc(Cl)ccc1O)c1ccc(Nc2ccnc(C(F)(F)F)c2)cc1,-11% (active)
12,COc1cc(-c2c3c(nc4c2c(C)nn4-c2ccccc2)-c2ccccc2C(=O)C3=O)cc(OC)c1OC,68.8% (inactive)
13,C=CCCCOC1[C@H](OCc2ccccc2)C(OCc2ccccc2)C(OC)O[C@@H]1CNC(=O)c1cccc(I)c1 (stereo not given in full),55.1% (inactive)
14,COc1cc(C2CC(c3cccc(Br)c3)=NN2C(C)=O)cc(OC)c1OC (stereo not given),78.2% (inactive)
15,C#COc1cccc(Nc2c(C#N)cnc3ncc(NC(=O)CCl)cc23)c1,19.6% [6.25 µM] (inactive)
16,COc1cc(NCCCCCN)c2ncccc2c1,83.2% (inactive)
17,Nc1nc2c([nH]1)c1[nH]c3ccccc3c1c1[nH]c3ccccc3c21,25.5% (inactive)
18,O=C1CCCN1C(O)CCN(Cc1ccccc1)Cc1ccc(Cl)cc1 (stereo not given),96.4% (inactive)
19,Brc1c2c(c(Br)c3ccccc13)CCCC2,91.4% (inactive)
20,COc1ccc(C(c2cc(OC)c(OC)c(OC)c2)N2CCN(c3ccccc3)CC2)cc1 (stereo not given),67.1% (inactive)
21,O=C(Nc1cccc(C(F)(F)F)c1)Nc1cccc(C(F)(F)F)c1,-27.8% (active)
22,COc1cc(C2c3cc(OC(C)=O)c(OC)cc3CC3C(=O)OCC32)ccc1OC(C)=O (stereo not given),71.7% (inactive)
23,O=C(Nc1ccc(Oc2ccc(NC(=O)Nc3ccc([N+](=O)[O-])cc3)cc2)cc1)Nc1ccc([N+](=O)[O-])cc1,-32.6% (active)
24,O=C(Nc1nc2cc(C(=O)N3CCN(C(c4ccccc4)c4ccccc4)CC3)ccc2o1)c1ccc(NC2CCCCC2)c([N+](=O)[O-])c1,82% (inactive)
25,N#C/C(=C\c1ccc2c(c1)OCO2)n1nnc2cc(F)c(F)cc21,38.6% (inactive)
26,N#C/C(=C/c1cc([N+](=O)[O-])ccc1Cl)C(N)=O,91.7% (inactive)
27,Cc1nc2ccccc2c(/C=C/c2ccc(Cl)cc2)c1C(=O)/C=C/c1ccc(Cl)cc1,-34.6% (active)

row,Compound,growth
1,Cc1cc(O)c(C2=NN(c3ccc(S(N)(=O)=O)cc3)C(c3ccc(Cl)cc3)C2)c(C)c1Cl (stereo not given),18.4% (inactive)
2,CC(C)[N+](C)(C)CC(O)COc1cccc2ccccc12 (stereo not given),126% (inactive)
3,COc1cc(-c2nc(-c3ccc(-c4nc5ccc(F)cc5[nH]4)cc3)no2)cc(OC)c1OC,13.4% (inactive)
4,CCNC(=S)NNC(=O)c1cc2ccc1CCc1ccc(cc1)CC2,100% (inactive)
5,CCN(CC)CCOc1ccc(C(=C(C)c2ccc(Cl)cc2)c2ccc(OCCN(CC)CC)cc2)cc1,-55.5% (active)
6,Cn1cc(-c2csc(-c3cn(C(=O)OC(C)(C)C)c4ccc(Br)cc34)n2)c2ccnc(Cl)c21,115% (inactive)
7,COC(=O)/C=C1/SC(=Nc2ccc(C)cc2)N(CCc2c[nH]c3ccc(O)cc23)C1=O,49.3% (inactive)
8,Cc1ccc(NC(=O)Cn2cc(CN3CCN(c4ccnc5cc(Cl)ccc45)CC3)nn2)cc1,87% (inactive)
9,CC(=O)NCC(=O)N1[C@@H]2CC[C@H]1c1ccc(Nc3ncc(C(F)(F)F)c(NC4CCC4)n3)cc12,11.8% [2.5 µM] (inactive)
10,O=[N+]([O-])c1ccc(Nc2nc(NCCN3CCOCC3)ncc2[N+](=O)[O-])cc1,102% (inactive)
11,Cn1cc([C@@H]2Nc3ccc4[nH]ncc4c3[C@H]3[C@H]4CCC(C4)[C@H]32)c(C(F)(F)F)n1,7.12% (active)
12,CN(C)c1ccc(Cc2ccc(N(C)C)cc2Cl)c(Cl)c1,5.92% (active)
13,CCCCCCCCCCCCCCCCC(C(=O)O)C(O)(CC(=O)O)C(=O)O (stereo not given),94.6% (inactive) and -8.25% (active)
14,Cc1ccc(=O)[nH]n1,99.9% (inactive) and 102% (inactive)
15,CCOC(=O)C1C(=O)C=C(c2ccc(OC)cc2)CC1c1sc(N(C)Cc2ccccc2)nc1Cl (stereo not given),83% (inactive)
16,Cc1cc(-c2ccccc2)c(C)n1Cc1ccc(Cl)cc1,-27.2% (active)
17,c1ccc(C2=NN[C@H](c3cn(-c4ccccc4)nc3-c3ccccc3)C2)cc1,112% (inactive)
18,CCOC(=O)/C=C/c1ccc(C(=O)OCC)[nH]1,51.2% (inactive)
19,CN[C@]12CC3(C=CC(=O)C=C3)O[C@@]1(Cc1ccc(OC)cc1)N(C)C(=O)N2,-3.53% (active)
20,CCC(=C(c1ccc(OCCN2CCCC2)cc1)c1ccc(OCCN2CCCC2)cc1)c1ccc(Cl)cc1,-52.5% (active)
21,COc1cc(NCCN=C(N)NC(N)=NC(C)C)c2ncccc2c1,74.8% (inactive)
22,Clc1ccc(C2c3ccccc3-c3nccn32)c(Cl)c1 (stereo not given),48.6% (inactive)
23,COC(=O)[C@]12CC[C@@H](C)[C@H](C)[C@@H]1C1=CC[C@@H]3[C@@]4(C)C(C=O)=C[C@@](C)(COC(C)=O)[C@@H]4[C@H](O)C[C@@]3(C)[C@]1(C)CC2,-24.7% (active)
24,C=C(C)[C@@H]1CC[C@]2(CN)CC[C@]3(C)[C@H](CC[C@@H]4[C@@]5(C)CCC(N)[C@@](C)(CO)[C@@H]5CC[C@]43C)[C@@H]12 (stereo not given in full),-66.1% (active)
25,CCN(CC)c1ccc(/C=C/c2ccc3cc(C)ccc3[n+]2CC)cc1,-41.5% (active)
26,CC(=O)OCC1OC(OCC2OC(OC(C)=O)C(OC(C)=O)C(OC(C)=O)C2OC(C)=O)C(OC(C)=O)C(OC(C)=O)C1OC(C)=O (stereo not given),115% (inactive)
27,COc1ccc(C2C3=C(COC3=O)N(CCO)c3cc4c(cc32)OCCO4)cc1 (stereo not given),82.1% (inactive)

row,Compound,growth
1,Nc1nc(Cl)c2ncn(Cc3cc4c(cc3I)OCO4)c2n1,52.3% (inactive)
2,O=C(O)CC1Sc2ccccc2NC1=O (stereo not given),115% (inactive)
3,O=C(c1ccc(Cl)cc1Cl)N1CCOCC1,105% (inactive)
4,COc1cc(C)c(C2C(C#N)=C(N)Oc3n[nH]c(-c4cccs4)c32)cc1C(C)C (stereo not given),66.2% (inactive)
5,CCCCN1CCN(c2ccc3nc(-c4ccc5nc(-c6cc(OC)c(OC)c(OC)c6)[nH]c5c4)[nH]c3c2)CC1,85.7% (inactive)
6,CCOC(=O)CSc1nnc(-c2cc3c([nH]c4ccccc43)c(-c3cccc(O)c3)n2)n1-c1ccc(C)cc1,45.3% (inactive)
7,O=C(Nc1nc2ccc(F)cc2s1)c1cc(-c2ccc(F)cc2)n2nc(-c3ccccc3)cc2n1,92.9% (inactive)
8,Cc1ccc2cccc([N+](=O)[O-])c2n1,93.2% (inactive) and 94.6% (inactive)
9,CCN(CCNS(C)(=O)=O)c1ccc(N)c(C)c1,11.5% (inactive) and 77.3% (inactive)
10,O=C(Nc1ccncc1)C(=O)c1cn(S(=O)(=O)c2ccc(Br)cc2)c2ccccc12,15.3% (inactive)
11,COc1ccc2[nH]cc(-c3nc(-c4cn(C)c5c(Cl)nccc45)cs3)c2c1,30.5% (inactive)
12,CCOC(=O)C1=CC(=O)CC(C)(C)O1,53.2% (inactive) and 69.6% (inactive)
13,CC(C)N=c1cc2n(-c3ccc(Cl)cc3)c3ccccc3nc-2cc1Nc1ccc(Cl)cc1,-6.14% (active) and -2.06% (active) and -36.3% (active)
14,CC[C@H](CC[C@@H](C)[C@H]1CC[C@H]2[C@@H]3CC=C4C[C@@H](O)CC[C@]4(C)[C@H]3CC[C@]12C)C(C)C,125% (inactive) and 100% (inactive)
15,CCN(CC)CCOc1ccc(-c2nc3cc(Cl)ccc3s2)cc1,-74.2% (active)
16,CCN1C(=O)N(c2ccccc2)C2NN=c3s/c(=C4\C(=O)N(C(C)C)c5ccccc54)c(=O)n3C21 (stereo not given),-16.1% (active)
17,Cc1ccccc1N=C(c1ccccc1)C1C(=O)c2ccccc2C1=O,78.5% (inactive)
18,CC(C)(C)CC(C)(C)c1ccc(OCCOCCSC(=N)N)cc1,-51.7% (active)
19,Clc1ccc(/C=N\N=c2\scc(-c3ccc(Cl)cc3)n2/N=C/c2ccc(Cl)cc2)cc1,84.5% (inactive)
20,O=Nc1ccc(NO)c2ccccc12,108% (inactive) and 26.9% (inactive)
21,Nc1ccc(-c2nn3c(CCC(=O)c4nc5ncccc5[nH]4)nnc3s2)c(O)c1,107% (inactive)
22,Cc1ccc(Cl)c(NS(=O)(=O)c2ccc(-c3cnc(C4CC4)o3)cc2)c1,-22% (active)
23,CC(=O)c1cc(C)c(OC(=O)c2ccccc2)c(C)c1,97.9% (inactive)
24,O=C(CCl)Nc1ccccc1SCc1cc(Cl)cc2c1OCOC2,49.4% (inactive)
25,O=C(Nc1cccc(Cn2c(=O)[nH]c3ccc(Oc4ncccn4)cc3c2=O)c1)c1ccc(Cl)cc1,64.2% (inactive)
26,C=C1C(=O)O[C@H]2[C@H]1CC/C(COC(=O)NCc1ccc(OC)cc1)=C\CC[C@@]1(C)O[C@@H]21,11.1% (inactive)
